From the supplement of paper PMC13392028
Whole data set: some 4,100 sequences, median “RBNS R-value (6-mer enrichment in protein-bound RNA vs input library)” near 0.99, cut for the highest 2% near 1.4. The sample as a whole holds a higher share of the highest values than the screen did.

Tested on: PfIESI-1 RRM domain (Plasmodium falciparum ortholog aa 875-1232, GST fusion)
Test: RBNS R-value (6-mer enrichment in protein-bound RNA vs input library) (ratio); higher = stronger binding preference; the methods of the paper give 50 / 100 / 500 nM protein instead
In short: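 A random 40-mer in vitro transcribed RNA library was incubated at room temperature with purified GST-tagged RNA-recognition-motif regions of orthologues from three Plasmodium species, expressed in E. coli. After capture on glutathione magnetic agarose beads and three washes, bound RNA and input were reverse transcribed and sequenced on a MiSeq. The R-value reports each motif's enrichment in bound RNA over input via the Burge lab pipeline. Motifs were 6-mers from one replicate.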

Row | Sequence | RBNS R-value (protein concentration: 250 nM) | RBNS R-value (protein concentration: 500 nM) | RBNS R-value (protein concentration: 1000 nM)
1 | CGAGAG | 1.29 | 1.22 | 1.27
2 | CAUGUC | 0.881 | 0.88 | 0.921
3 | UUGAUU | 2.69 | 2.96 | 2.18
4 | AACCCC | 1.11 | 1.05 | 1.08
5 | CCCCGA | 1.37 | 1.23 | 1.31
6 | GGUGAG | 1.02 | 1.02 | 1.02
7 | UAUUAC | 0.773 | 0.754 | 0.724
8 | AUGGCA | 1.28 | 1.26 | 1.16
9 | ACCGAG | 1.34 | 1.24 | 1.25
10 | UGAUAA | 1.67 | 1.89 | 1.54
11 | GAUGGC | 1.85 | 1.82 | 1.48
12 | CGAUGU | 1.13 | 1.16 | 1.09
13 | UGCUAU | 0.951 | 0.947 | 0.896
14 | GAGAAA | 1.41 | 1.55 | 1.45
15 | GCUGAG | 1.09 | 1.07 | 1.1
16 | UUGAUC | 1.32 | 1.35 | 1.22
17 | ACAUGA | 1.25 | 1.37 | 1.2
18 | UGAGAG | 1.18 | 1.16 | 1.19
19 | UACCCA | 1.07 | 1.01 | 1.01
20 | GCCCGA | 1.52 | 1.34 | 1.36
21 | UUGACG | 1.14 | 1.1 | 1.07
22 | UCUUGA | 1.3 | 1.32 | 1.25
23 | UUGAUA | 1.72 | 1.92 | 1.6
24 | AAAGAU | 1.06 | 1.19 | 1.11
25 | CUUAUA | 0.758 | 0.723 | 0.711
26 | AAUGAA | 0.954 | 1.1 | 1.03

Row | Sequence | RBNS R-value (protein concentration: 250 nM) | RBNS R-value (protein concentration: 500 nM) | RBNS R-value (protein concentration: 1000 nM)
27 | AGAUAU | 0.955 | 1.04 | 0.969
28 | CCCGGG | 1.56 | 1.3 | 1.42
29 | CAAAUC | 0.911 | 0.973 | 0.983
30 | ACAACG | 0.949 | 0.979 | 0.966
31 | UCUGAA | 0.982 | 1.05 | 1.03
32 | UGACAC | 1.39 | 1.32 | 1.3
33 | UGGAUU | 0.95 | 0.939 | 0.974
34 | UGAUAC | 1.59 | 1.68 | 1.47
35 | GAAUGU | 0.918 | 1.01 | 0.982
36 | CCCAGG | 1.27 | 1.21 | 1.27
37 | GAAAAC | 1.2 | 1.32 | 1.24
38 | CAUGGC | 1.03 | 0.999 | 1.03
39 | UAAAAA | 0.951 | 1.17 | 1.05
40 | UAUGUG | 0.854 | 0.869 | 0.848
41 | AACCAA | 0.985 | 1.04 | 1.01
42 | CAGAUA | 0.988 | 1.03 | 0.99
43 | UGCCCG | 1.32 | 1.16 | 1.2
44 | CUUAGC | 0.907 | 0.84 | 0.885
45 | UUCGAG | 1.1 | 1.12 | 1.14
46 | CGAUGC | 1.26 | 1.22 | 1.18
47 | AAUUCU | 1.01 | 1.07 | 1.06
48 | CUUUGU | 0.825 | 0.805 | 0.863
49 | CGUUCA | 0.9 | 0.886 | 0.924
50 | UUCGUU | 0.853 | 0.817 | 0.9
51 | GGGGUG | 1.1 | 1.02 | 1.07
52 | GCACCU | 1.21 | 1.11 | 1.13

Row | Sequence | RBNS R-value (protein concentration: 250 nM) | RBNS R-value (protein concentration: 500 nM) | RBNS R-value (protein concentration: 1000 nM)
53 | AGAUUU | 1.17 | 1.26 | 1.16
54 | AGUCAA | 0.859 | 0.93 | 0.933
55 | CAGGCA | 1.07 | 1.06 | 1.07
56 | UGAGUG | 1.07 | 1.11 | 1.06
57 | GCCAAA | 1.06 | 1.08 | 1.1
58 | UACCGG | 0.983 | 0.914 | 0.955
59 | GAGAAU | 1.43 | 1.5 | 1.37
60 | GUAAUA | 0.77 | 0.864 | 0.803
61 | CUGAUC | 1.29 | 1.27 | 1.2
62 | CACCCC | 1.3 | 1.16 | 1.24
63 | CUCUCU | 0.881 | 0.796 | 0.867
64 | AGAUGC | 1.18 | 1.17 | 1.14
65 | CCCGAG | 1.66 | 1.29 | 1.45
66 | UCGGGU | 0.945 | 0.901 | 1.01
67 | UGAUAU | 1.5 | 1.69 | 1.38
68 | CAUUUU | 0.932 | 0.925 | 0.962
69 | GACACC | 1.56 | 1.32 | 1.35
70 | GAUUUC | 1.71 | 1.74 | 1.52
71 | UGGAGC | 1.03 | 1 | 1.02
72 | UCUGCG | 0.996 | 0.968 | 1
73 | CCGAGA | 1.59 | 1.4 | 1.41
74 | ACCGAA | 1.07 | 1.11 | 1.09
75 | UAACGC | 0.896 | 0.876 | 0.884
76 | GAUUCC | 1.51 | 1.47 | 1.38
77 | GUUGAC | 1.01 | 0.99 | 1.02
78 | GGUCGG | 0.934 | 0.838 | 0.968

Row | Sequence | RBNS R-value (protein concentration: 250 nM) | RBNS R-value (protein concentration: 500 nM) | RBNS R-value (protein concentration: 1000 nM)
79 | ACUUAC | 0.815 | 0.767 | 0.76
80 | GUGAAG | 0.986 | 0.998 | 1.03
81 | ACGCCU | 1.07 | 0.995 | 1.03
82 | GGGAUG | 1.12 | 1.08 | 1.09
83 | CAUUAC | 0.794 | 0.766 | 0.761
84 | CUAGAG | 1.1 | 1.1 | 1.09
85 | AGGGAG | 1.09 | 1.11 | 1.06
86 | GUAGCC | 1.03 | 0.977 | 1.02
87 | UUUAAG | 0.833 | 0.879 | 0.837
88 | AAUGCU | 0.913 | 0.938 | 0.914
89 | AGAUUC | 1.19 | 1.22 | 1.17
90 | GGAUAG | 1.02 | 0.975 | 0.995
91 | GCCUCA | 0.982 | 0.946 | 1.02
92 | GAUGAG | 1.61 | 1.68 | 1.43
93 | CCUCUA | 0.848 | 0.783 | 0.823
94 | GUAUUG | 0.976 | 0.938 | 0.944
95 | AGAAAA | 1.27 | 1.48 | 1.35
96 | AAUGGG | 1.03 | 1.06 | 1.03
97 | AACAGG | 0.999 | 1.07 | 1.06
98 | AUGAUA | 1.84 | 2.08 | 1.63
99 | UGUCAG | 0.921 | 0.924 | 0.976
100 | AGAUAG | 0.998 | 1.07 | 1.04
101 | CACCUA | 1.09 | 1.01 | 1.01
102 | CGAUUG | 1.28 | 1.27 | 1.2
103 | GAUGUU | 1.47 | 1.53 | 1.31
